According to PubChem BioAssay (NCATS):
Records with an inconclusive call do not appear. Where a call stands in place of a potency, no number is given. The source made the active and inactive calls. Unless noted, calls come from the whole dose curve; as a rule, active = well fitted activation curve with a large enough effect in the main read-out, with a control signal flat (not every such curve was filed as active); inconclusive = small, poorly fitted or top-dose-only effect, or effect the other way, or a change in a side signal; inactive = flat fitted curve, though single readings scatter.

How the values were obtained:
[1] = molecular target: Mitogen-activated protein kinase 10 (Mus musculus) (UniProt Q61831); assay: JNK3 AlphaScreen Assay (AID 530; active = well fitted curve in either direction with a large enough effect, not every such curve was filed as active;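 note: kinase came from lysate of stimulated human HepG2 cells; signal reports phosphorylation of biotinylated GST-cJun 1-79 at Ser73 with 10 µM ATP; series mostly up to about 57 µM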)
Method in brief: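 qHTS format: compounds tested as titrations against IL-1beta/TNF-alpha-activated HepG2 lysate JNK3 with biotin-GST-cJun substrate and 10 uM ATP at room temperature. Loss of anti-phospho-cJun AlphaScreen signal indicates inhibition.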

[2] = molecular target: 3',5'-cyclic-AMP phosphodiesterase 4B (Homo sapiens) (UniProt Q07343); assay: qHTS Assay for Inhibitors of PDE-IV (AID 607)
Method in brief: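 The readout is membrane depolarisation from a cAMP-sensing CNG channel, detected with a potential dye at ex 535/em 590. Cells were HEK293-derived (endogenous PDE-IV) at 1000 cells/well, titrated up to 22.9 uM final.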

[3] = molecular target: Cytochrome P450 3A4 (Homo sapiens) (UniProt P08684); assay: qHTS Assay for Activators of Cytochrome P450 3A4 (AID 885; active = well fitted curve in the direction sought with a large enough effect; an effect the other way counts as inactive or inconclusive; note: nearly all actives have a fitted effect of over 65% in size)
Method in brief: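 Steps: enzyme/substrate mix dispensed; compound added, 10 min RT; NADPH regeneration solution added, 60 min RT; luciferin detection buffer stops reaction; 20 min later luminescence measured.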

[4] = molecular target: Cytochrome P450 2C9 (Homo sapiens) (UniProt P11712); assay: qHTS Assay for Inhibitors and Substrates of Cytochrome P450 2C9 (AID 883; active = well fitted curve in the direction sought with a large enough effect; an effect the other way counts as inactive or inconclusive; note: potency is the fitted concentration of half-maximal effect; nearly all actives have a fitted effect of over 60% in size)
Method in brief: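 Signal: luciferase luminescence reporting luciferin produced by CYP2C9. Conditions: 10nM enzyme, Luciferin-H 100uM at KM, 25mM KPO4, 37C, 60 min NADPH-driven reaction. Reference: 57uM sulphaphenazole as 100% inhibition.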

[5] = molecular target: Cytochrome P450 3A4 (Homo sapiens) (UniProt P08684); assay: qHTS Assay for Inhibitors and Substrates of Cytochrome P450 3A4 (AID 884; active = well fitted curve in the direction sought with a large enough effect; an effect the other way counts as inactive or inconclusive; note: potency is the fitted concentration of half-maximal effect; nearly all actives have a fitted effect of over 50% in size)
Method in brief: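 20 nM human CYP3A4 with 25 uM Luciferin-PPXE (at KM) in 200 mM KPO4, preincubated 10 min with compound; NADPH regeneration started a 60 min RT reaction. Luciferin detected by luminescence, normalized to 57 uM ketoconazole as full inhibition.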

[6] = molecular target: Cytochrome P450 2C19 (Homo sapiens) (UniProt P33261); assay: qHTS Assay for Inhibitors and Substrates of Cytochrome P450 2C19 (AID 899; active = well fitted curve in the direction sought with a large enough effect; an effect the other way counts as inactive or inconclusive; note: potency is the fitted concentration of half-maximal effect; nearly all actives have a fitted effect of over 60% in size)
Method in brief: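 Signal comes from luciferase acting on luciferin released by CYP2C19-mediated hydroxylation of Luciferin-H EGE, 10uM (KM). Assay mix: 5nM enzyme, 50mM KPO4; 60 min at 37C with NADPH regeneration. Data normalized against 57uM ketoconazole.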

Cytochrome P450 3A4 (Homo sapiens), sequence (P08684 whole entry, looked up): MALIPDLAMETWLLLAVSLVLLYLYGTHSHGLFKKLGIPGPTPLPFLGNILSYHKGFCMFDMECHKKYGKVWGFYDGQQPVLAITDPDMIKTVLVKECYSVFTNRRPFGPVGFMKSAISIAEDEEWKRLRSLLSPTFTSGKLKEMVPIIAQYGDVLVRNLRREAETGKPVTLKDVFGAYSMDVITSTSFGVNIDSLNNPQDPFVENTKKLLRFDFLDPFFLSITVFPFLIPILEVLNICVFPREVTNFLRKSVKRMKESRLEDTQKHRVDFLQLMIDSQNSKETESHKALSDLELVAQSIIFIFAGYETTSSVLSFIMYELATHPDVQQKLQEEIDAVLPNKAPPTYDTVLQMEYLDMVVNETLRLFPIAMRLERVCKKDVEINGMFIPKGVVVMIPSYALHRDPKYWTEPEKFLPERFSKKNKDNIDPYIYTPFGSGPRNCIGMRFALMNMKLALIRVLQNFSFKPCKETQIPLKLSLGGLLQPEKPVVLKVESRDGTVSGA
3',5'-cyclic-AMP phosphodiesterase 4B (Homo sapiens), sequence (Q07343 whole entry, looked up): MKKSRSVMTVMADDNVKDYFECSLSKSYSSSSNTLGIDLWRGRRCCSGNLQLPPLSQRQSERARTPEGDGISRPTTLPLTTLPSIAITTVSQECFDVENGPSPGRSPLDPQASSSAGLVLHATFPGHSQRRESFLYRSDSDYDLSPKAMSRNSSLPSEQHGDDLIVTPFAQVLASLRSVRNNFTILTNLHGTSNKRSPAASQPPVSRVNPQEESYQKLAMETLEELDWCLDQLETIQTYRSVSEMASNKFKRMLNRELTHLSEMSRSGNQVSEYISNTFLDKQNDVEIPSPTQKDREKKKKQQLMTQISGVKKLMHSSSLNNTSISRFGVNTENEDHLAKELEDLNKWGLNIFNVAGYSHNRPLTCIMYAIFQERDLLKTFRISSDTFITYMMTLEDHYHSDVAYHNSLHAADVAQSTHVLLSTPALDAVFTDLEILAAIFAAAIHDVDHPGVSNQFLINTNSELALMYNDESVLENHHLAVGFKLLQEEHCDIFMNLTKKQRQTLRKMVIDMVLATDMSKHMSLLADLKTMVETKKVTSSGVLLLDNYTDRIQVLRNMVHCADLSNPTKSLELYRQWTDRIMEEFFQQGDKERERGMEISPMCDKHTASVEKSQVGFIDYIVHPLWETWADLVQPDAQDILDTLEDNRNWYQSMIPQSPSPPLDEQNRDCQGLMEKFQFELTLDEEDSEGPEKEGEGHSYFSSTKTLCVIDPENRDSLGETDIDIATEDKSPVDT
Cytochrome P450 2C9 (Homo sapiens), sequence (P11712 whole entry, looked up): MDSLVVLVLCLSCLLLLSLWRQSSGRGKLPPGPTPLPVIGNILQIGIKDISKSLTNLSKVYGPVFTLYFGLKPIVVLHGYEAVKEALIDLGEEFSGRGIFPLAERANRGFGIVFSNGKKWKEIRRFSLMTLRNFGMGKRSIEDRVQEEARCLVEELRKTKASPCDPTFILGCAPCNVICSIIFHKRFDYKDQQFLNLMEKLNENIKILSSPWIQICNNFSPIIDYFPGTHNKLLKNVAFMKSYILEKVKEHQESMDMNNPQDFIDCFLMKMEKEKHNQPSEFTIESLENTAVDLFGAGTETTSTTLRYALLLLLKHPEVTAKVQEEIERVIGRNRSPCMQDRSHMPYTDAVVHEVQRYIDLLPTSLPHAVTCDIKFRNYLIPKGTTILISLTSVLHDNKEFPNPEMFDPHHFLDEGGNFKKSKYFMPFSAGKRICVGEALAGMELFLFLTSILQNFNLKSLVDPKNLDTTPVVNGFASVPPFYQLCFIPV
Cytochrome P450 2C19 (Homo sapiens), sequence (P33261 whole entry, looked up): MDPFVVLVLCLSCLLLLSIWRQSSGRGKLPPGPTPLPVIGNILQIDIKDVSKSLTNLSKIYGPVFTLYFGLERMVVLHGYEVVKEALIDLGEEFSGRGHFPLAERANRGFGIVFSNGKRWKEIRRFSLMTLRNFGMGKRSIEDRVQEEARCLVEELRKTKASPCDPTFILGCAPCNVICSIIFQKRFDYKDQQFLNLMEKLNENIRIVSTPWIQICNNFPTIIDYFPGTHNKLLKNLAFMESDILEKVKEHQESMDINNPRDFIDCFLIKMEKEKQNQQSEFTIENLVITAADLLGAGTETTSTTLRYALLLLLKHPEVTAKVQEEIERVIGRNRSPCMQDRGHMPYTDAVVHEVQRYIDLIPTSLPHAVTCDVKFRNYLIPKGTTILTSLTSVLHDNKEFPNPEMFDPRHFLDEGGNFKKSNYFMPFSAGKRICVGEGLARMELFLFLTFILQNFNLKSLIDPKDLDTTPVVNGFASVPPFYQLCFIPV

CO[C@H]1OC[C@@]2(C)[C@@H]3C4=C(CN2C(=O)OC(C)(C)C)[C@H](C)[C@H](CO)[C@H](CO)[C@H]4CC[C@H]13
outcome [1]: inactive
outcome [2]: inactive
Potency [3]: inactive

COC(=O)[C@@]1(Cc2ccc(F)cc2)[C@H]2c3cc(C(=O)N(C)C)n(Cc4ccc(S(C)(=O)=O)cc4)c3C[C@H]2CN1C(=O)c1ccccc1
outcome [1]: inactive
outcome [2]: inactive

CS(=O)(=O)c1ccc(CNC(=O)[C@H]2C[C@@H]2[C@H](NP(=O)(c2ccccc2)c2ccccc2)c2ccccc2)cc1
outcome [1]: inactive
outcome [2]: inactive

COC(=O)[C@@]1(Cc2ccccc2)[C@H]2c3cc(C(=O)N4CCCC4)[nH]c3C[C@H]2CN1C(=O)c1ccccc1
outcome [1]: inactive
outcome [2]: inactive
Potency [4]: 794 nM (active)
Potency [5]: 2510 nM (active)
Potency [3]: inactive
Potency [6]: 501 nM (active)

C[C@H]1C2=C3C(CC[C@H]4C(OCc5ccc(F)cc5C(F)(F)F)OC[C@](C)([C@@H]34)N(C(=O)OC(C)(C)C)C2)C2COC(=O)OCC21 (stereo not given in full)
outcome [1]: inactive
outcome [2]: inactive
Potency [3]: inactive

C[C@H](CO)NC(=O)[C@H](C)[C@@H]1C[C@@]1(C)[C@@H](NC(=O)OCc1ccccc1)c1ccccc1
outcome [1]: inactive
outcome [2]: inactive
Potency [5]: 5010 nM (active)

COC(=O)[C@H]1C[C@@H]1[C@H](NS(=O)(=O)c1ccccc1)c1ccccc1
outcome [1]: inactive
outcome [2]: inactive

COC(=O)[C@@]1(Cc2ccc(OC)cc2)[C@H]2c3cc(C(=O)N(C)C)n(CCc4ccc(O)c(OC)c4)c3C[C@H]2CN1C(=O)c1ccccc1
outcome [1]: inactive
outcome [2]: inactive

COC(=O)[C@@]1(Cc2ccccc2)[C@H]2c3cc(C(=O)N(C)C)n(CCF)c3C[C@H]2CN1C(=O)c1ccccc1
outcome [1]: inactive
outcome [2]: inactive
